Out of some 5,500 compounds screened, about 2,000 (36%) were called active. Not shown: some 18% with an inconclusive outcome. Rule as the data show it: active = normalized growth mostly below about 0.91 (no sharp cut-off); inconclusive = no clear call, values can overlap the other calls; inactive = mostly above about 0.92. The list shows a part of the results.
Assay: chemical genetic growth profiling, strain panel (AID 1159580);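 also: tested at 20 µM; growth read once vehicle control cultures reached saturation at 30 °C; 1 = growth at the plate median or of vehicle wells; lower values mean less growth of the strain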
Conditions: growth OD

Measured: normalized growth

CC(=O)Nc1cccc(O)c1
inactive: S. cerevisiae deletion strains, locus YJL187C, strain SWE1, stronger effect = lower value 1.02 | S. cerevisiae deletion strains, locus YJR043C, strain POL32, stronger effect = lower value 0.999 | S. cerevisiae deletion strains, locus YJR075W, strain HOC1, stronger effect = lower value 1.01 | S. cerevisiae deletion strains, locus YKL009W, strain mrt4, stronger effect = lower value 0.973 | S. cerevisiae deletion strains, locus YKL068W, stronger effect = lower value 0.989 | S. cerevisiae deletion strains, locus YKL085W, strain MDH1 (second series), stronger effect = lower value 1.01 | S. cerevisiae deletion strains, locus YKL085W, strain MDH1, stronger effect = lower value 1.01 | S. cerevisiae deletion strains, locus YKL160W, strain elf1, stronger effect = lower value 1.05 | S. cerevisiae deletion strains, locus YKL190W, strain CNB1, stronger effect = lower value 1 | S. cerevisiae deletion strains, locus YKR001C, strain vps1, stronger effect = lower value 0.991 | S. cerevisiae deletion strains, locus YKR026C, strain gcn3, stronger effect = lower value 1.01 | S. cerevisiae deletion strains, locus YKR091W, strain srl3, stronger effect = lower value 1.01 | S. cerevisiae deletion strains, locus YLL001W, strain dnm1, stronger effect = lower value 0.995 | S. cerevisiae deletion strains, locus YLL026W, stronger effect = lower value 1.03 | S. cerevisiae deletion strains, locus YLL041C, strain sdh2, stronger effect = lower value 1.03 | S. cerevisiae deletion strains, locus YLR027C, strain aat2, stronger effect = lower value 1.01 | S. cerevisiae deletion strains, locus YLR039C, strain RIC1, stronger effect = lower value 1 | S. cerevisiae deletion strains, locus YLR058C, strain SHM2, stronger effect = lower value 1.01 | S. cerevisiae deletion strains, locus YLR102C, strain apc9, stronger effect = lower value 1.01 | S. cerevisiae deletion strains, locus YLR221C, strain rsa3, stronger effect = lower value 0.972 | S. cerevisiae deletion strains, locus YLR258W, strain gsy2, stronger effect = lower value 1.04 | S. cerevisiae deletion strains, locus YLR262C, strain YPT6 (second series), stronger effect = lower value 1.01 | S. cerevisiae deletion strains, locus YLR262C, strain YPT6, stronger effect = lower value 1.02 | S. cerevisiae deletion strains, locus YLR268W, strain sec22, stronger effect = lower value 0.986 | S. cerevisiae deletion strains, locus YLR320W, strain mms22, stronger effect = lower value 0.957 | S. cerevisiae deletion strains, locus YLR330W, strain CHS5, stronger effect = lower value 1.01 | S. cerevisiae deletion strains, locus YLR342W, strain FKS1 (second series), stronger effect = lower value 1 | S. cerevisiae deletion strains, locus YLR342W, strain FKS1, stronger effect = lower value 1.04 | S. cerevisiae deletion strains, locus YLR357W, strain rsc2, stronger effect = lower value 1.04 | S. cerevisiae deletion strains, locus YLR370C, strain arc18, stronger effect = lower value 1.03 | S. cerevisiae deletion strains, locus YLR371W, strain rom2, stronger effect = lower value 0.999 | S. cerevisiae deletion strains, locus YLR384C, strain iki3, stronger effect = lower value 1.02 | S. cerevisiae deletion strains, locus YLR418C, strain cdc73, stronger effect = lower value 0.996 | S. cerevisiae deletion strains, locus YML016C, strain PPZ1, stronger effect = lower value 1.01 | S. cerevisiae deletion strains, locus YML032C, strain rad52, stronger effect = lower value 0.995 | S. cerevisiae deletion strains, locus YML120C, strain ndi1, stronger effect = lower value 0.972 | S. cerevisiae deletion strains, locus YML124C, strain tub3, stronger effect = lower value 0.986 | S. cerevisiae deletion strains, locus YMR058W, strain fet3, stronger effect = lower value 1.02 | S. cerevisiae deletion strains, locus YMR078C, strain ctf18, stronger effect = lower value 0.989 | S. cerevisiae deletion strains, locus YMR125W, strain sto1, stronger effect = lower value 1.03 | S. cerevisiae deletion strains, locus YMR129W, stronger effect = lower value 0.998 | S. cerevisiae deletion strains, locus YMR205C, strain PFK2, stronger effect = lower value 0.991 | S. cerevisiae deletion strains, locus YMR223W, strain ubp8, stronger effect = lower value 1 | S. cerevisiae deletion strains, locus YMR231W, strain pep5, stronger effect = lower value 1 | S. cerevisiae deletion strains, locus YMR263W, strain SAP30, stronger effect = lower value 1.01 | S. cerevisiae deletion strains, locus YMR307W, strain GAS1, stronger effect = lower value 1 | S. cerevisiae deletion strains, locus YNL067W, strain RPL9B, stronger effect = lower value 1.01 | S. cerevisiae deletion strains, locus YNL071W, strain lat1, stronger effect = lower value 1.01 | S. cerevisiae deletion strains, locus YNL153C, strain GIM3, stronger effect = lower value 1.02 | S. cerevisiae deletion strains, locus YNL209W, strain ssb2, stronger effect = lower value 1.02 | S. cerevisiae deletion strains, locus YNL233W, strain BNI4, stronger effect = lower value 1.02 | S. cerevisiae deletion strains, locus YNL248C, strain rpa49, stronger effect = lower value 1.07 | S. cerevisiae deletion strains, locus YNL250W, strain rad50, stronger effect = lower value 0.995 | S. cerevisiae deletion strains, locus YNL271C, strain bni1, stronger effect = lower value 0.993 | S. cerevisiae deletion strains, locus YNL298W, strain CLA4, stronger effect = lower value 0.978 | S. cerevisiae deletion strains, locus YNL307C, strain MCK1, stronger effect = lower value 1.01 | S. cerevisiae deletion strains, locus YNL322C, strain KRE1 (second series), stronger effect = lower value 1.05 | S. cerevisiae deletion strains, locus YNL322C, strain KRE1, stronger effect = lower value 1 | S. cerevisiae deletion strains, locus YNR049C, strain mso1, stronger effect = lower value 1.01 | S. cerevisiae deletion strains, locus YNR052C, strain pop2, stronger effect = lower value 1 | S. cerevisiae deletion strains, locus YOL006C, strain TOP1, stronger effect = lower value 1.03 | S. cerevisiae deletion strains, locus YOL012C, strain htz1 0.695 | S. cerevisiae deletion strains, locus YOL147C, strain pex11, stronger effect = lower value 0.99 | S. cerevisiae deletion strains, locus YOR001W, strain rrp6, stronger effect = lower value 0.952 | S. cerevisiae deletion strains, locus YOR061W, strain CKA2, stronger effect = lower value 1 | S. cerevisiae deletion strains, locus YOR069W, strain VPS5, stronger effect = lower value 1 | S. cerevisiae deletion strains, locus YOR070C, strain gyp1, stronger effect = lower value 1.02 | S. cerevisiae deletion strains, locus YOR080W, strain dia2, stronger effect = lower value 1.02 | S. cerevisiae deletion strains, locus YOR083W, strain WHI5, stronger effect = lower value 0.997 | S. cerevisiae deletion strains, locus YOR106W, strain vam3, stronger effect = lower value 1.05 | S. cerevisiae deletion strains, locus YOR136W, strain idh2, stronger effect = lower value 0.995 | S. cerevisiae deletion strains, locus YOR144C, strain elg1, stronger effect = lower value 0.993 | S. cerevisiae deletion strains, locus YOR184W, strain ser1, stronger effect = lower value 1 | S. cerevisiae deletion strains, locus YOR265W, strain rbl2, stronger effect = lower value 1.01 | S. cerevisiae deletion strains, locus YOR270C, strain vph1, stronger effect = lower value 1.05 | S. cerevisiae deletion strains, locus YOR290C, strain snf2, stronger effect = lower value 1.05 | S. cerevisiae deletion strains, locus YOR316C, strain cot1, stronger effect = lower value 0.991 | S. cerevisiae deletion strains, locus YPL051W, strain arl3, stronger effect = lower value 1.04 | S. cerevisiae deletion strains, locus YPL055C, strain LGE1, stronger effect = lower value 1.01 | S. cerevisiae deletion strains, locus YPL078C, strain atp4, stronger effect = lower value 1.04 | S. cerevisiae deletion strains, locus YPL106C, strain sse1, stronger effect = lower value 1.01 | S. cerevisiae deletion strains, locus YPL240C, strain hsp82, stronger effect = lower value 1.01 | S. cerevisiae deletion strains, locus YPR119W, strain clb2, stronger effect = lower value 1 | S. cerevisiae deletion strains, locus YPR141C, strain kar3, stronger effect = lower value 0.98 | S. cerevisiae deletion strains, locus YPR163C, strain tif3, stronger effect = lower value 0.988 | S. cerevisiae deletion strains, locus YPR167C, strain met16, stronger effect = lower value 0.997 | S. cerevisiae deletion strains, strain wtn01, stronger effect = lower value 0.995 | S. cerevisiae strains, strain wild type, stronger effect = lower value 1.01

Reference: PubChem BioAssay AID1159580 (chemical genetic matrix, 2015)
